Data on 10 compounds can be found in PubChem BioAssay (NCI).

Test systems include SR leukemia; RPMI-8226 leukemia; OVCAR-8 ovarian; OVCAR-5 ovarian; SK-OV-3 ovarian; IGROV1 ovarian; OVCAR-3 ovarian; HS 578T breast; NCI/ADR-RES ovarian; T-47D breast; BT-549 breast; MDA-MB-435 melanoma; SW-620 colon; MCF7 breast; HCT-116 colon; HCC-2998 colon; KM12 colon; OVCAR-4 ovarian.
Common to all, as to assay: NCI-60 one-dose screen, 48 h (100 = growth as untreated, 0 = no growth, -100 = all killed)
What all share (settings): 10 µM unless noted

Values joined by “and” are separate entries in the source; they are usually repeats but may differ in a detail not shown here. Equal values may be shown once. Compounds without any hit were thinned out: in the full panel of roughly 83,000, 20% have a hit.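 Note: values are percent growth. 100 is the growth of untreated cells, values between 100 and 0 indicate rising inhibition; between -100 and 0 indicates cell death.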 A structure can be active in one record and inactive in another. Active and inactive are the calls of the source. How the source made its calls: active means growth percent below 10; inactive means the rest.

Take `Cc1ccc(-c2noc(C)n2)cc1`: the growth in the experiment on SR leukemia was 90.7% (inactive); in the experiment on RPMI-8226 leukemia it was 105% (inactive); with OVCAR-8 ovarian it was 101% (inactive); with OVCAR-5 ovarian, 98.9% (inactive); with SK-OV-3 ovarian, 112% (inactive); in the experiment on IGROV1 ovarian, 102% (inactive). Further, the growth with OVCAR-3 ovarian was 122% (inactive); in the experiment with HS 578T breast it was 107% (inactive); in the experiment with NCI/ADR-RES ovarian it was 108% (inactive); with T-47D breast it was 104% (inactive); in the experiment with BT-549 breast, 98.6% (inactive); in the experiment on MDA-MB-435 melanoma, 99% (inactive). Besides, the growth is 108% (inactive) in the experiment on SW-620 colon; 95.6% (inactive) with MCF7 breast; 101% (inactive) in the experiment on HCT-116 colon; 103% (inactive) in the experiment with HCC-2998 colon; 116% (inactive) with KM12 colon.
Turning to `CCN(CC)CCNc1ccc(C)c2sc3ccccc3c(=O)c12` (tested in a mixture with another compound), the growth with SR leukemia was 8.47% (active) and 20% (inactive); in the experiment with RPMI-8226 leukemia it was 10.1% (inactive) and -9.01% (active); with OVCAR-8 ovarian, 23.7% (inactive) and 32.3% (inactive); in the experiment with OVCAR-5 ovarian, 48.8% (inactive) and 51.6% (inactive); in the experiment on IGROV1 ovarian, -29.6% (active) and 3.62% (active); in the experiment on OVCAR-3 ovarian, 58.9% (inactive) and 62.8% (inactive). Further, the growth in the experiment with HS 578T breast is 122% (inactive) and 81.6% (inactive); in the experiment with NCI/ADR-RES ovarian it was 43.1% (inactive) and 43% (inactive); with T-47D breast it was 41% (inactive) and 31.5% (inactive); with BT-549 breast, 46.4% (inactive) and 79.4% (inactive); in the experiment on MDA-MB-435 melanoma it was 23.9% (inactive) and 28.2% (inactive); in the experiment with SW-620 colon it was 24% (inactive) and 20.5% (inactive). Further, the growth in the experiment with MCF7 breast is 12.2% (inactive) and 5.61% (active); in the experiment with HCT-116 colon it was 19.4% (inactive) and 19.9% (inactive); in the experiment on HCC-2998 colon, 24.6% (inactive) and 20.5% (inactive); in the experiment with KM12 colon it was 32.9% (inactive) and 23.9% (inactive).
As for `Oc1ccccc1/C=N\NC(=S)N/N=C/c1ccccc1O`, the growth in the experiment with SR leukemia is 20% (inactive) and 21.9% (inactive); in the experiment on RPMI-8226 leukemia it was 29.3% (inactive) and 40.7% (inactive); with OVCAR-8 ovarian, 35.6% (inactive) and 23.4% (inactive); in the experiment on OVCAR-5 ovarian, 59.2% (inactive) and 59.6% (inactive); in the experiment on SK-OV-3 ovarian it was 46.5% (inactive) and 58.9% (inactive); in the experiment on IGROV1 ovarian, 20.9% (inactive) and 34.5% (inactive). Also, the growth was 14.1% (inactive) and 23% (inactive) in the experiment on OVCAR-3 ovarian; 13.5% (inactive) and 19.6% (inactive) in the experiment on NCI/ADR-RES ovarian; 48.4% (inactive) and 51.6% (inactive) in the experiment on T-47D breast; 56.3% (inactive) and 44.2% (inactive) in the experiment with MDA-MB-435 melanoma; 47.5% (inactive) and 50.7% (inactive) in the experiment with SW-620 colon; 25.6% (inactive) and 26.8% (inactive) in the experiment with MCF7 breast. Also, the growth in the experiment with HCT-116 colon was 28% (inactive) and 22.9% (inactive); with HCC-2998 colon, 33.8% (inactive) and 49.7% (inactive); with KM12 colon, 39% (inactive) and 28.2% (inactive).
`Nc1nc(SC/C=C/CCl)c2[nH]cnc2n1`: the growth in the experiment with SR leukemia was 77.5% (inactive); in the experiment with RPMI-8226 leukemia, 100% (inactive); in the experiment with OVCAR-8 ovarian, 103% (inactive) and 97.6% (inactive); in the experiment on OVCAR-5 ovarian it was 109% (inactive) and 101% (inactive); in the experiment on SK-OV-3 ovarian, 99.4% (inactive) and 112% (inactive); in the experiment on IGROV1 ovarian it was 114% (inactive) and 97.3% (inactive). Besides, the growth in the experiment with OVCAR-3 ovarian is 117% (inactive) and 120% (inactive); in the experiment on HS 578T breast, 112% (inactive) and 125% (inactive); in the experiment with NCI/ADR-RES ovarian it was 103% (inactive) and 106% (inactive); in the experiment on T-47D breast, 108% (inactive) and 92.9% (inactive); in the experiment with MDA-MB-435 melanoma it was 105% (inactive) and 101% (inactive); with SW-620 colon, 105% (inactive) and 106% (inactive). The growth was 125% (inactive) and 85.4% (inactive) in the experiment with MCF7 breast; 104% (inactive) and 105% (inactive) in the experiment with HCT-116 colon; 101% (inactive) and 103% (inactive) in the experiment with HCC-2998 colon; 107% (inactive) and 111% (inactive) in the experiment on KM12 colon.
For `COc1ccc(-c2cn[nH]c2-c2cc(OC)c(OC)c(OC)c2)cc1N`, the growth is 12% (inactive) and 19.5% (inactive) with SR leukemia; 29.4% (inactive) and 23.7% (inactive) in the experiment with RPMI-8226 leukemia; 21.3% (inactive) and 12.9% (inactive) in the experiment with OVCAR-8 ovarian; 46% (inactive) and 48.7% (inactive) in the experiment with OVCAR-5 ovarian; 23% (inactive) and 36.5% (inactive) in the experiment on SK-OV-3 ovarian; -7.09% (active) and -1.14% (active) in the experiment with OVCAR-3 ovarian. Further, the growth in the experiment with HS 578T breast was 39.5% (inactive) and 40% (inactive); with NCI/ADR-RES ovarian, -5.9% (active) and 4.84% (active); in the experiment with T-47D breast it was 73% (inactive) and 86.7% (inactive); in the experiment on BT-549 breast, 30.8% (inactive) and 5.24% (active); with MDA-MB-435 melanoma, -47.4% (active) and -19% (active); in the experiment on SW-620 colon, 24.7% (inactive) and 27.7% (inactive). For the same compound, the growth with MCF7 breast was 21.6% (inactive) and 15.8% (inactive); with HCT-116 colon, 3.95% (active) and 7.78% (active); in the experiment on HCC-2998 colon it was 13.7% (inactive) and 23% (inactive); with KM12 colon it was 9.16% (active) and 16.9% (inactive).
For the compound `CC1(c2ccc3ccccc3c2)CCC(=O)O1` (stereo unspecified), the growth in the experiment with SR leukemia was 92.2% (inactive); with RPMI-8226 leukemia it was 109% (inactive); with OVCAR-8 ovarian it was 101% (inactive); in the experiment with OVCAR-5 ovarian it was 102% (inactive); in the experiment on SK-OV-3 ovarian it was 95.3% (inactive); in the experiment with IGROV1 ovarian, 102% (inactive). Also, the growth with OVCAR-3 ovarian is 105% (inactive); in the experiment on HS 578T breast, 125% (inactive); in the experiment with NCI/ADR-RES ovarian, 105% (inactive); with T-47D breast it was 103% (inactive); with BT-549 breast it was 104% (inactive); with MDA-MB-435 melanoma, 106% (inactive). The growth in the experiment with SW-620 colon is 108% (inactive); with MCF7 breast it was 106% (inactive); in the experiment with HCT-116 colon it was 111% (inactive); in the experiment on HCC-2998 colon, 109% (inactive); with KM12 colon it was 106% (inactive).
`Cc1cc(-c2ccc(NS(=O)(=O)c3ccccc3)c(C)c2)ccc1NS(=O)(=O)c1ccccc1`: the growth is 49.2% (inactive) and 59.7% (inactive) with SR leukemia; 53.7% (inactive) and 66.1% (inactive) with RPMI-8226 leukemia; 85.4% (inactive) and 95.8% (inactive) with OVCAR-8 ovarian; 126% (inactive) and 111% (inactive) in the experiment on OVCAR-5 ovarian; 102% (inactive) and 126% (inactive) in the experiment with SK-OV-3 ovarian; 69.3% (inactive) and 117% (inactive) in the experiment on IGROV1 ovarian. The growth with OVCAR-3 ovarian is 90.1% (inactive) and 107% (inactive); in the experiment on HS 578T breast, 83.4% (inactive) and 92.6% (inactive); with NCI/ADR-RES ovarian it was 86.1% (inactive) and 87.3% (inactive); in the experiment on T-47D breast, 78.7% (inactive) and 105% (inactive); in the experiment with BT-549 breast, 79.7% (inactive); in the experiment with MDA-MB-435 melanoma, 92.5% (inactive) and 102% (inactive). The growth in the experiment on SW-620 colon is 92.2% (inactive) and 108% (inactive); with MCF7 breast it was 60.4% (inactive) and 82.9% (inactive); in the experiment with HCT-116 colon, 70.7% (inactive) and 101% (inactive); in the experiment with HCC-2998 colon, 100% (inactive) and 110% (inactive); with KM12 colon, 72.3% (inactive) and 90.1% (inactive).
As to `O=[N+]([O-])c1ccc(/C=N\NC(=S)Nc2ccc(F)cc2)cc1`, the growth with SR leukemia was 99.7% (inactive); in the experiment on RPMI-8226 leukemia, 100% (inactive) and 85.2% (inactive); with OVCAR-8 ovarian it was 94.1% (inactive) and 95.3% (inactive); in the experiment on OVCAR-5 ovarian it was 115% (inactive) and 94.7% (inactive); in the experiment on SK-OV-3 ovarian it was 98.5% (inactive) and 91.7% (inactive); in the experiment on IGROV1 ovarian, 96.8% (inactive) and 99.1% (inactive). In addition, the growth in the experiment with OVCAR-3 ovarian is 129% (inactive) and 109% (inactive); with HS 578T breast it was 93.4% (inactive); in the experiment with NCI/ADR-RES ovarian, 100% (inactive) and 89.8% (inactive); in the experiment with T-47D breast, 94.5% (inactive) and 88.4% (inactive); with BT-549 breast, 97.9% (inactive); in the experiment on MDA-MB-435 melanoma, 109% (inactive) and 101% (inactive). Besides, the growth in the experiment with SW-620 colon was 106% (inactive) and 94.1% (inactive); in the experiment with MCF7 breast, 89% (inactive) and 97.8% (inactive); in the experiment with HCT-116 colon, 71.7% (inactive) and 53% (inactive); with HCC-2998 colon, 106% (inactive) and 87.6% (inactive); in the experiment with KM12 colon, 98.6% (inactive) and 81.3% (inactive).
As to `CCCCCCCCCCCCOc1ccccc1C=O`, the growth was 84.9% (inactive) in the experiment with SR leukemia; 96.4% (inactive) with RPMI-8226 leukemia; 94.6% (inactive) in the experiment on OVCAR-8 ovarian; 101% (inactive) with OVCAR-5 ovarian; 95.7% (inactive) with SK-OV-3 ovarian; 112% (inactive) with IGROV1 ovarian. The growth in the experiment with OVCAR-3 ovarian is 108% (inactive); in the experiment on HS 578T breast, 97% (inactive); with NCI/ADR-RES ovarian, 102% (inactive); with T-47D breast, 100% (inactive); in the experiment on SW-620 colon, 101% (inactive); in the experiment on MCF7 breast it was 81.7% (inactive). Further, the growth with HCT-116 colon is 103% (inactive); in the experiment with HCC-2998 colon, 90.2% (inactive); with KM12 colon, 102% (inactive).
Turning to `O=C(c1ccc(Cl)cc1)C(NCCO)c1ccc(Cl)cc1` (stereo unspecified), the growth with SR leukemia is 92.8% (inactive) and 88.1% (inactive); in the experiment on RPMI-8226 leukemia, 79.3% (inactive) and 113% (inactive); in the experiment with OVCAR-8 ovarian, 99.2% (inactive) and 99.8% (inactive); in the experiment on OVCAR-5 ovarian, 108% (inactive) and 99.5% (inactive); in the experiment with OVCAR-4 ovarian it was 103% (inactive); in the experiment with SK-OV-3 ovarian, 107% (inactive) and 98.2% (inactive). Besides, the growth with OVCAR-3 ovarian was 104% (inactive) and 101% (inactive); with NCI/ADR-RES ovarian it was 98.1% (inactive) and 98% (inactive); in the experiment with T-47D breast it was 85.4% (inactive); in the experiment with BT-549 breast it was 104% (inactive) and 94.6% (inactive); with SW-620 colon, 101% (inactive) and 102% (inactive); in the experiment on MCF7 breast it was 103% (inactive) and 97.3% (inactive). The growth in the experiment with HCT-116 colon was 102% (inactive) and 99.4% (inactive); in the experiment with HCC-2998 colon, 101% (inactive); in the experiment with KM12 colon, 105% (inactive) and 101% (inactive).
